Inconclusive results are not listed. Unmarked numbers belong to inactive results. Calls of active or inactive are those of the source. The call rests on the fitted dose curve; in most records, active means well fitted inhibition curve with a large enough effect; inconclusive means small, poorly fitted or top-dose-only effect; inactive means no such curve, though single readings can be large or run the other way.
biological target: Retinaldehyde dehydrogenase 3 (Homo sapiens) (UniProt P47895); experiment: qHTS for Inhibitors of the Aldehyde Dehydrogenase Family (ALDH1A3) Primary screen (AID 2061315); conditions: ALDH inhibition qHTS; series mostly up to 56 µM; activity change, negative = inhibition: at the top concentration;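 on activity change, negative = inhibition: plate controls were DMSO vehicle for no effect and reference inhibitor for full effect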
Potency means the concentration at half of the fitted maximal effect.

SMILES	activity change, negative = inhibition	Potency
NC(=O)c1cccc(-c2cc(OC(=O)NC3CCCCC3)ccc2O)c1	-18.6%	–
CC(=O)N(O)CCCCCN1C(=O)CCC1=O	-8.36%	–
O=C1C(c2c(O)[nH]c3ccccc23)=Nc2ccccc21	5.57% [at 28 µM]	–
CNC(=O)c1cc(Oc2ccc(NC(=O)c3cccc(C(F)(F)F)c3)cc2)ccn1	2.13%	–
O=C1Nc2ccccc2-c2nc3ccccc3c(=O)n2-c2c(O)cccc21	-15.9%	–
NC1(c2ccc(NC(=O)c3ccnc(-c4cc(C(=O)O)ccn4)c3)cc2)CC1	68.4%	–
CC(C(=O)O)c1ccc2c(c1)CC(=O)c1ccccc1S2 (stereo unspecified)	1.19%	–
CNC(=O)Nc1ccc(OC)c(NC(=O)NC(=O)c2cc(F)c(F)cc2Cl)c1	–	28.2 µM (active)
C/C(=N\N=C(N)N)c1cc(NC(=O)CCCCCCCCC(=O)Nc2cc(/C(C)=N/N=C(N)N)cc(/C(C)=N/N=C(N)N)c2)cc(/C(C)=N/N=C(N)N)c1	20.1%	–
C=CC(=O)N1CCCN(c2cc(NCCC(=O)O)nc(-c3ccccn3)n2)CC1	108%	–
CC(=O)OCC(=O)[C@@]1(O)[C@H](C)C[C@H]2[C@@H]3C=C(C)C4=Cc5c(cnn5-c5ccccc5)C[C@]4(C)[C@@H]3[C@@H](O)C[C@@]21C	0.185%	–
COc1cc(NC(=O)c2ccccn2)ccc1Cl	-22.8%	–
CC(C)Nc1cc(-c2c[nH]c(C(=O)N[C@H](CO)c3cccc(Cl)c3)c2)c(Cl)cn1	2.84%	–
Cc1nc2c(C#N)c[nH]n2c(=O)c1C(C)C	-1.55%	–
CCOc1ccc(Cc2nc(-c3c(C)nc4ccccn34)cs2)cc1	15.6%	–
CCC[C@H](N[C@@H](C)C(=O)N1[C@H](C(=O)O)C[C@@H]2CCCC[C@@H]21)C(=O)O	-10.7%	–

From PubChem BioAssay (NCATS)
